Experimental findings from PubChem BioAssay AID652257 (The Scripps Research Institute Molecular Screening Center, 2013) are described below.

For orientation: inhibition means the relative decrease from the control value, in per cent.

Hit rate of the full screen: of about 370,000 compounds, about 4,800 (1.3%) were called active.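 The calls were made as follows: active = inhibition above about 21% made by adding two undisclosed values (limit read from the data); inactive = the rest.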 Shown is part of a subset that was picked to be rich in actives.

Sequence of Protein arginine N-methyltransferase 1 (Homo sapiens) (Q99873 whole entry, looked up): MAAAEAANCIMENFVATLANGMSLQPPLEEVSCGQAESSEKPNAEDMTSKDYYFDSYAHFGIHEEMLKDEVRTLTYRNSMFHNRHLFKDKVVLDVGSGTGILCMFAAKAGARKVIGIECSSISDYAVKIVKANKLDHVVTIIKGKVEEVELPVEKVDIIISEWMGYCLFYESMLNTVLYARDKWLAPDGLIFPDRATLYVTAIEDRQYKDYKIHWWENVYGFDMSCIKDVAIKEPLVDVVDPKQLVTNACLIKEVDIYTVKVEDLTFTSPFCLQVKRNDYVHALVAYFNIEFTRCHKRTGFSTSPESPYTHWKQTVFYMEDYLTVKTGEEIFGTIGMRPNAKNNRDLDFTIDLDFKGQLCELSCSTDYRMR

The assay concerns the target Protein arginine N-methyltransferase 1 (Homo sapiens) (UniProt Q99873). Briefly: PRMT1 methyltransferase inhibitors, primary screen, biochemical, fluorescence polarization (AID 652257). The following applies: recombinant PRMT1, activity-based probe fluorescence polarization; at 2.79 µM; active compounds read high. (In general: Fluorescence polarisation rises when a labelled molecule tumbles more slowly, as on binding a larger partner.)
For `CCc1nc2c(OCC(N)=O)cccn2c1N(C)C(=O)c1ccc(OC)cc1`, the inhibition is -1.98% (inactive).

In the case of `COc1ccc(N2C(=O)CC(Sc3n[nH]c(-c4ccc(C)cc4)n3)C2=O)cc1` (stereo not drawn), the inhibition was 66% (active).

Regarding `O=C(CSc1ccc(/C=N/NC(=O)c2cccc(F)c2)o1)Nc1ccccc1`, the inhibition is 2.86% (inactive).

As to `Cc1ccc(-n2c(SCC(=O)Nc3ccc(S(=O)(=O)Nc4nccs4)cc3)nnc2-c2ccncc2)cc1`, the inhibition was -1.23% (inactive).

For the compound `CC12CCC(C(=O)N(CCC#N)CCC#N)(CC1=O)C2(C)C` (stereo not drawn), the inhibition is -1.4% (inactive).

For `C=CCN(C)CC#Cc1ccccc1`, the inhibition was -2.36% (inactive).

Take `COC(=O)C[C@H]1CC[C@H]2[C@H](COc3ccc(NC(=O)C4CC4)cc3C(=O)N2C)O1`: the inhibition is 1.52% (inactive).

Turning to `O=C1CC(Sc2ncn[nH]2)C(=O)N1c1ccccc1` (stereo not drawn), the inhibition was 60.4% (active).

With `CCOC(=O)/C=C/C(=O)OCC(=O)NC(c1ccccc1)c1ccccc1`, the inhibition was 8.52% (inactive).

As for `COC(=O)[C@]1(Cc2ccccc2)NC=C(C(=O)c2ccccc2)[C@@H]1c1cccc(OC)c1`, the inhibition was 2.58% (inactive).

For `Cc1nc2ccc(C(=O)N3CCN(C(=O)C(C)(C)C)CC3)cc2n1C1CCCC1`, the inhibition is -5.06% (inactive).

For `COC(=O)c1cc(C(=O)OC)cc(N2C(=O)CC(N3CCN(c4ccccc4)CC3)C2=O)c1` (stereo not drawn), the inhibition was 3.3% (inactive).

Consider `COc1cc(C(=O)N/C(=C\c2cn(C)c3ccccc23)C(=O)N2CCOCC2)cc(OC)c1OC`, for which the inhibition was 4.22% (inactive).

In the case of `COc1cc(NC(=O)C2CCCN(S(=O)(=O)c3ccc(C(C)(C)C)cc3)C2)cc(OC)c1` (stereo not drawn), the inhibition is -5.91% (inactive).

For the compound `COC1=C[C@H](C(=O)NCCNC(C)=O)[C@H](C)[C@@H](c2ccccc2)CC1=O`, the inhibition is 0.29% (inactive).

For `O=C(Nc1cccc(S(=O)(=O)N2CCOCC2)c1)C12CC3CC(CC(C3)C1)C2`, the inhibition was 2.62% (inactive).

As for `COCCN(C(=O)c1ccco1)c1nnc(-c2ccc(OC)cc2)s1`, the inhibition is 1.28% (inactive).

Consider `c1ccc(C(=NNc2nc3ccccc3s2)c2ccccn2)cc1`, for which the inhibition is 27.5% (active).

For the compound `CN(C(N)=NC(=O)/C=C/c1ccccc1)C(C#Cc1ccccc1)Cc1ccccc1` (stereo not drawn), the inhibition was -2.71% (inactive).

With `O=C(C1CC(=O)N(c2ccc(F)cc2)C1)N1CCN(c2ccccc2)CC1` (stereo not drawn), the inhibition is -0.62% (inactive).

For `NC(=S)NN=Cc1ccc(OC(=O)COc2cc(Cl)c(Cl)cc2Cl)cn1`, the inhibition was 47.2% (active).

Regarding `CC(=O)N(O)CCCCCNC(=O)CCC(=O)N(O)CCCCCNC(=O)CCC(=O)N(O)CCCCCNC(=O)CCC(=O)O`, the inhibition was -4.14% (inactive).

In the case of `COc1ccccc1CN(C)C(=O)C1(c2ccc(Cl)cc2)CC1`, the inhibition is -2.06% (inactive).

For `CC1(C(=O)NCc2ccc3c(c2)OCO3)CCN1CCc1ccccc1` (stereo not drawn), the inhibition is -4.72% (inactive).

Regarding `CCOC(=O)c1ccc(N2C(=O)CC(N3CCN(C(=O)c4ccccc4)CC3)C2=O)cc1` (stereo not drawn), the inhibition was -1.22% (inactive).

Take `COC(=O)c1c(-c2ccc(OC)cc2)c2c(c3c4ccccc4n(S(=O)(=O)c4ccc(C)cc4)c13)C(=O)N(C)C2`: the inhibition was 3.01% (inactive).

Consider `COc1ccc(CCNCc2c(-c3ccccc3)n(C)c3ccccc23)cc1`, for which the inhibition is 2.67% (inactive).

As for `COc1cccc(CSc2nnc(-c3cccnc3)n2Cc2ccccc2)c1`, the inhibition was 4.89% (inactive).

Take `N#Cc1ccccc1S(=O)(=O)N1CCN(Cc2c(O)ccc3ccccc23)CC1`: the inhibition is 34.5% (active).

As to `Cc1cc(=O)[nH]c2nnnn12`, the inhibition was -0.07% (inactive).

On to `c1csc(-c2nnc(SCc3nc4ccccc4[nH]3)o2)c1`, for which the inhibition is -6.14% (inactive).

Turning to `CCC(=O)Nc1c(S(=O)(=O)c2ccccc2)c2nc3ccccc3nc2n1Cc1ccccc1`, the inhibition is 0.02% (inactive).

On to `COc1cc(C(=S)NC2CCCCC2)ccc1O`, for which the inhibition was 29% (active).

On to `NC(=O)C1(N2CCCC2)CCN(Cc2ccccc2)CC1`, for which the inhibition was 2.71% (inactive).

Turning to `COc1ccc(CN2C(=O)C(CC(=O)NCCCCc3ccccc3)CC(C(=O)N3CCOCC3)=C2C)cc1` (stereo not drawn), the inhibition was -9.04% (inactive).

In the case of `CC(=O)Nc1ccc(N2C(=O)CC(Sc3nccc(C)n3)C2=O)cc1` (stereo not drawn), the inhibition was 15.5% (inactive).

With `Cc1cc(C)n2ncc(C(=O)Nc3ccc4c(c3)OCCO4)c2n1`, the inhibition is -2.31% (inactive).

In the case of `CC1Sc2ccc(C(=O)NCc3ccccc3Cl)cc2NC1=O` (stereo not drawn), the inhibition is 1.76% (inactive).

On to `Cc1cccc(NC(=O)CSc2nnc(CCNC(=O)OC(C)(C)C)o2)c1C`, for which the inhibition is -1.24% (inactive).

As for `O=C(OCC(=O)N1CCCCCC1)c1cccc(Cl)c1Cl`, the inhibition is -1.11% (inactive).

With `CC1CCN(C(=S)NC(=O)c2ccccc2Br)CC1`, the inhibition was -1.71% (inactive).

On to `O=C(NCc1cccs1)C1CCN(S(=O)(=O)c2ccccc2[N+](=O)[O-])CC1`, for which the inhibition was -2.52% (inactive).

On to `C=CCn1c(N)cc(=O)nc1SCC(=O)Nc1cccc2ccccc12`, for which the inhibition was -1.49% (inactive).

As for `Cc1cccc(C(=O)NC(=S)N2CCN(c3ccc([N+](=O)[O-])cc3)CC2)c1`, the inhibition was -2.54% (inactive).

As to `N#CC1(Nc2ccc3c4c(cccc24)CC3)CCCCC1`, the inhibition is 50.2% (active).

On to `Cc1cccc2cc3c(N)c(C(=O)N4CCCc5ccccc54)sc3nc12`, for which the inhibition is 38% (active).

In the case of `O=C(c1cccc(C(F)(F)F)c1)N1CC[C@H]2[C@H](CCCN2Cc2cc(F)cc(F)c2)C1`, the inhibition is -3.31% (inactive).

Take `O=C(CN1CCN(S(=O)(=O)c2cc(Cl)ccc2Cl)CC1)c1ccc(O)c(O)c1`: the inhibition was 18.9% (inactive).

Turning to `CC(C)(C)NC(=O)COc1ccc(CNc2ccc3[nH]c(=O)[nH]c3c2)cc1`, the inhibition is 35.9% (active).

On to `COc1ccc(COCCN2CCN(S(=O)(=O)c3ccccc3)CCC2=O)cc1`, for which the inhibition is 1.29% (inactive).

Turning to `O=C(CC1N=C2c3ccccc3N=C(SCc3ccccc3Cl)N2C1=O)NCc1ccco1` (stereo not drawn), the inhibition is 26.2% (active).

For `Cc1ccc(NC(=O)Nc2cc(C)nn2-c2ccccc2)cc1`, the inhibition is -2.65% (inactive).

In the case of `O=C(CCS(=O)(=O)c1ccccc1)Nc1ccc(Cl)c(Cl)c1`, the inhibition is 1.21% (inactive).

On to `C=CCN1C(=O)[C@@H](CC(=O)N2CCN(C(=O)c3ccco3)CC2)[C@]2(C(=O)OC)CCCCC=C12`, for which the inhibition is 0.68% (inactive).

Take `CSc1ccccc1NC(=O)CN(C)CC(=O)Nc1ccc(Cl)cc1[N+](=O)[O-]`: the inhibition was -1.57% (inactive).

`COc1ccc([C@H]2N[C@]3(CCCN(CC4CCCCC4)C3=O)[C@H]3C(=O)N(C)C(=O)[C@@H]23)cc1`: the inhibition is 5.33% (inactive).

Turning to `O=C(CN1CCCc2ccccc21)NCc1ccc(F)cc1`, the inhibition was -5.39% (inactive).

With `COc1ccc(Cn2ccc3ccc(-c4ccc5ccn(Cc6ccccc6C)c5c4)cc32)cc1`, the inhibition was 5.02% (inactive).
